# Data reported in PubChem BioAssay (NCI).
# About 83,000 compounds went through this panel and 20% of them were active in at least one assay; those are over-represented in the sample as a whole.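 Testing used 96-well plates and a 48-hour single-concentration exposure. Example: -40 means 40% of the starting cells died.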 Unmarked numbers belong to inactive results. Active and inactive are the calls of the source. How the source made its calls: active means growth percent below 10; inactive means the rest.
# Tested on: SR leukemia
# Assay: NCI-60 one-dose screen, 48 h (100 = growth as untreated, 0 = no growth, -100 = all killed)
# Conditions: 10 µM unless noted
row,SMILES,growth
1,COC(=O)c1c(C)nc(C)c2c1C(=O)C=C(NCc1ccccc1)C2=O,54.1%
2,COc1ccc2[nH]cc(-c3nonc3-c3c[nH]c4ccc(Br)cc34)c2c1,35.4%
3,C=C(C)[C@@H]1CC[C@]2(COC3CCCCO3)CC[C@]3(C)[C@H](CC[C@@H]4[C@@]5(C)C=C(C=O)C(=O)C(C)(C)[C@@H]5CC[C@]43C)[C@@H]12 (some centres undefined),-5.54% (active)
4,CCOc1ncc([N+](=O)[O-])c(OCC)n1,93.7%
5,c1ccc(-c2c(-c3ccccc3)[n+](Cc3ccc4ccccc4c3)cn2Cc2ccc3ccccc3c2)cc1,-74.5% (active)
6,Cn1cc(-c2csc(-c3cn(CCCN4CCOCC4)c4ccc(F)cc34)n2)c2cccnc21,48.4%
7,Cc1cn(C)cn1,99.4%
8,COC(=O)c1sccc1-c1cc(O)c(C(=O)Nc2ccccc2)s1,92.8%
9,CCCCCc1ccc(S(=O)(=O)Nc2ccc3nc(N)oc3c2)cc1,31.1%
10,COc1ccc2c(O)c(/C=C3\N=Nc4ncccc43)oc2c1C[C@@H]1CCNC[C@H]1F,-22.1% (active)
11,CCN(CC)CCCC(Cc1ccccc1)Nc1c2ccc(Cl)cc2nc2ccc(OC)cc12 (centres undefined),-27.4% (active)
12,CNCC[C@H](Oc1cccc2ccccc12)c1cccs1,51.9%
13,CCOC(=O)c1cnn(CC(C)O)c1NC(=O)NCc1cccc(F)c1 (centres undefined),92.1%
14,N#Cc1ccc(/C=C/c2cn(-c3ccccc3)nc2-c2cccc([N+](=O)[O-])c2)cc1,66.5%
15,O=C(/C=C/c1ccco1)Nc1ncc(Cc2cc(Cl)ccc2Cl)s1,12.1%
16,CCOC(=O)c1nnn(Cc2cc(=O)oc3ccc(O)cc23)c1C,92.8%
17,CC1(C)CC[C@]23CC[C@]4(C)[C@H](CC[C@@H]5[C@@]6(C)C/C(=C/O)C(=O)C(C)(C)[C@@H]6CC[C@]54C)[C@H]2[C@H]1OC3,95.1%
18,COC(=O)c1nc(-c2ccccc2)oc1S(=O)(=O)N1CCCC(C)C1 (centres undefined),0.921% (active)
19,Cc1ccc2c(/C=C/C(=O)c3cc(CN4CCOCC4)c(O)c4nc(C)ccc34)cc(CN3CCOCC3)c(O)c2n1,6.56% (active)
20,CCN1C(=O)N(CC)C2C1NN=c1s/c(=C\c3ccc(OC)cc3)c(=O)n12 (centres undefined),12.1%

row,SMILES,growth
1,COc1ccc(C/C(C)=C(\c2ccc(Cl)cc2)c2ccc(OCCN3CCCC3)cc2)cc1,-14.2% (active)
2,CCN(CC)CCOc1ccc(Nc2ncc3cc(-c4c(Cl)cccc4Cl)c(=O)n(CCOC)c3n2)cc1,-30.8% (active)
3,O=C(O)c1cn(C2CC2)c2cc(N3CCN(C(=O)N4CCOCC4)CC3)c(F)cc2c1=O,116%
4,Clc1ccc(-c2nc(C(Cl)Cl)nc3cc(-c4ccccc4)nn23)cc1,10.4%
5,c1cc(OCCN2CCCCCC2)ccc1CNc1ccc2nc(CCC3CCCCC3)[nH]c2c1,26.1%
6,CN(C)CCCC1(c2ccc(F)cc2)OCc2cc(-c3csc4ccccc34)ccc21 (centres undefined),-8.7% (active)
7,C(=C(\C1=NCCN1)n1ccc2ccccc21)/c1ccccc1,95.9%
8,COc1ccc(C/C(C)=C(\c2ccc(Cl)cc2)c2ccc(OCCCN(C)C)cc2)cc1,-31.7% (active)
9,Cc1ccc(S(=O)(=O)c2nc(-c3ccccc3)oc2SCC(N)=O)cc1,94.6%
10,CCCCn1c(NC(C)=O)c(S(=O)(=O)c2ccccc2)c2nc3ccccc3nc21,86.9%
11,Cc1ccc(Cc2cnc(NC(=O)/C=C/c3ccc(C)o3)s2)cc1,16.2%
12,CCN(CC)CCOc1ccc(C(=O)/C=C\c2ccc(Cl)cc2Cl)cc1,-15.4% (active)
13,O=C(/C=C/C12c3ccccc3C(c3ccccc31)C1C(=O)NC(=O)C12)c1ccco1 (centres undefined),13%
14,CCOC(=O)C1=C(CC(O)c2ccc(OC)cc2OC)NC(=O)NC1c1ccccc1 (centres undefined),75.9%
15,COc1ccc2c(c1)CC[C@@H]1[C@@H]2CC[C@]2(C)c3c(cc(C#N)c4c3sc3ccccc34)C[C@@H]12,89.3%
16,COc1ccc(-c2cn(Cc3cc4ccccc4s3)nn2)cc1OCCN1CCCCC1,1.37% (active)
17,Cc1ncc(C(=O)Nc2ccc(CN3CCN(C)CC3)c(C(F)(F)F)c2)cc1C#Cc1cnc(N)c2ccc(C#N)cc12,4.87% (active)
18,Cc1sc2nc(NCCN)[nH]c(=O)c2c1C,89.6%
19,C#CCOc1cccc(Nc2ncnc3cc(NC(=O)CCl)ccc23)c1,-47.7% (active)
20,COc1cc(-c2ccc(-c3ccc(C(=N)N)cc3)s2)cc(OC)c1OC,5.38% (active)

# Tested on: RPMI-8226 leukemia
# Assay: as above
# Conditions: 10 µM unless noted
row,SMILES,growth
1,Cc1cn(C)cn1,102%
2,Clc1ccc(-c2nc(C(Cl)Cl)nc3cc(-c4ccccc4)nn23)cc1,38.5%
3,CN(C)CCCC1(c2ccc(F)cc2)OCc2cc(-c3csc4ccccc34)ccc21 (centres undefined),-40.7% (active)
4,COc1ccc(-c2cn(Cc3cc4ccccc4s3)nn2)cc1OCCN1CCCCC1,28.5%
